This is part of a sample that, as a whole, favours compounds with a hit. Of some 83,000 tested, about 20% had one in any assay.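 Growth was measured after 48 h exposure to one concentration of compound in 96-well plates. Values under 10 count as active.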 Active and inactive are the calls of the source.
The compounds below were run on U251 CNS (assay: NCI-60 one-dose screen, 48 h (100 = growth as untreated, 0 = no growth, -100 = all killed)). Conditions: 10 µM unless noted.

Structure (SMILES)	growth
N#C/C(=C\c1ccc(Br)cc1)n1nnc2cccc(F)c21	15.6% (inactive)
COc1cc2oc(-c3cccc(C(=O)Nc4ccc(Cl)cc4)c3)cc(=O)c2c(OC)c1OC	37.4% (inactive)
CS(=O)(=O)c1ccc(-c2cc(-c3nnc(SCC(=O)Nc4ccc(C(=O)/C=C/c5ccc(Cl)cc5)cc4)n3-c3ccccc3)c3ccccc3n2)cc1	90.9% (inactive)
COc1ccccc1OCC(=O)N1CCCCCC1	95.3% (inactive)
NC(=O)c1cccc(-n2ccc3cc(NC(=O)Nc4cc(C(F)(F)F)cc(C(F)(F)F)c4)ccc32)n1	36.7% (inactive)
COc1cc2nc(-c3ccc(C(F)(F)F)cc3)cc(OCCCN3CCCCC3)c2cc1OC	49.6% (inactive)
COc1ccc2c(Nc3ccc(NS(C)(=O)=O)cc3)c3ccccc3nc2c1	4.96% (active)
C=CCn1c(SCC(=O)Nc2ccc(C(=O)/C=C/c3cc(OC)c(OC)c(OC)c3)cc2)nnc1-c1cc(-c2ccc(S(C)(=O)=O)cc2)nc2ccccc12	88.3% (inactive)
CN(C)c1ccc(-c2c(C#N)c(N)n3nc(N)c(C#N)c3c2C#N)cc1	90.1% (inactive)
CCCCCN1C=C/C(=C\C(=O)N(C)c2cccc3ccccc23)c2ccccc21	95.8% (inactive)
CCCCCOc1ccc(/C=N/Nc2cc(C)nc3ccc(Br)cc23)cc1	-65% (active)
COc1cccc(C(Cc2ccccc2)Nc2ccccc2)c1OC (stereo unspecified)	89.8% (inactive)
Cc1ccc(Nc2cc(=S)nc(N)[nH]2)cc1C	92.1% (inactive)
O=S(=O)(O)c1cc(O)c2c(N=Nc3ccc(Nc4ccccc4)c4c(S(=O)(=O)O)cccc34)cc(S(=O)(=O)O)cc2c1	102% (inactive)
COc1cc2c(cc1[N+](=O)[O-])-c1ccc([N+](=O)[O-])cc1/C2=N\O	76.8% (inactive)
CS(=O)(=O)OCCN(CCOS(C)(=O)=O)c1ccc(/C=N/Nc2ccc([N+](=O)[O-])cc2[N+](=O)[O-])cc1	76% (inactive)
COc1cc2c(cc1[N+](=O)[O-])-c1ccc([N+](=O)[O-])cc1/C2=N/NC(N)=S	47.1% (inactive)
CN(C)C(C(N)=O)c1ccc(Cl)cc1 (stereo unspecified)	93.4% (inactive)
CC(C)(C)OC(=O)N1CCN(c2ccc(N)cc2)C(=O)C1	107% (inactive)

Structure (SMILES)	growth
CC(=O)OCC(=O)C1(O)C(C)CC2C3C=C(C)C4=Cc5c(cnn5-c5ccccc5)CC4(C)C3C(O)CC21C (stereo unspecified)	14.3% (inactive)
Cc1ccc(C2C3CC4CCCCC4N3[C@@]3(C(=O)Nc4cc(Cl)ccc43)C2C(=O)c2nc3ccccc3[nH]2)cc1 (stereo partly specified)	38% (inactive)
COc1ccc(-n2cc(-c3cc(OC)c(OC)c(OC)c3)n(C(C)=O)c2=O)cc1	88.2% (inactive)
C=C(C)[C@@H]1CC[C@]2(C(=O)N3CCN(C)CC3)CC[C@]3(C)[C@H](CC[C@@H]4[C@@]5(C)CCC(=O)C(C)(C)[C@@H]5CC[C@]43C)[C@@H]12	69.7% (inactive)
NC(=S)N/N=C(/c1ccccc1)c1ccccc1N	95.6% (inactive)
COc1ccc(C(=O)c2cc(C)c(OC)c(C)c2)c(OC)c1N(C(=O)C(Cl)Cl)C(=O)C(Cl)Cl	19.2% (inactive)
c1ccc(-c2nn(-c3ccccc3)[n+](-c3ccccc3-c3ccccc3)n2)cc1	15% (inactive)
COc1ccc2c(c1)OC13Oc4cc(OC)ccc4C=C1CCCC3=C2	35% (inactive)
CC(O)(CO)c1ccccc1 (stereo unspecified)	101% (inactive)
O=C(Nc1nc(-c2ccccc2Cl)cs1)c1cc(-c2ccccc2)nc2ccc(Cl)cc12	62.5% (inactive)
COC(=O)N[C@H]1CCc2cc(OC)c(OC)c(OC)c2-c2ccc(SC)c(=O)cc21	12.8% (inactive)
CCCCCCN(C)Cc1ccc(OCCOc2ccc(CN(C)CCCCCC)cc2)cc1	7.97% (active)
CCOC(=O)N1CCc2c(sc3nc4nc[nH]n4c(=O)c23)C1	100% (inactive)
CCOC(=O)c1c(C)nc2c(c1N)C(=O)C(=O)N2Cc1ccc(C(F)(F)F)cc1	41% (inactive)
CC(=O)c1cccc(NS(=O)(=O)c2cccc(C(=O)Nc3ccc(Br)cc3)c2)c1	62.7% [25 µM] (inactive)
COc1ccccc1C(C[N+](=O)[O-])c1c(-c2ccccc2)[nH]c2cc(C)ccc12 (stereo unspecified)	83.9% (inactive)
CC(C)Cc1ccc(C(C)C(=O)NCc2c[nH]c3ccc(Cl)cc23)cc1 (stereo unspecified)	91.8% (inactive)
CCCC1C(C(=O)OCC)=C(N)Oc2cc(O)ccc21 (stereo unspecified)	104% (inactive)
Cc1ccc(C(=O)Nc2ccccc2C(=O)N/N=C(\c2ccccc2)c2ccccn2)cc1	22.6% (inactive)

These compounds were tested on PC-3 prostate in the same assay as above. Conditions: 10 µM unless noted.

Structure (SMILES)	growth
N#C/C(=C\c1ccc(Br)cc1)n1nnc2cccc(F)c21	29% (inactive)
COc1cc2oc(-c3cccc(C(=O)Nc4ccc(Cl)cc4)c3)cc(=O)c2c(OC)c1OC	27.1% (inactive)
CS(=O)(=O)c1ccc(-c2cc(-c3nnc(SCC(=O)Nc4ccc(C(=O)/C=C/c5ccc(Cl)cc5)cc4)n3-c3ccccc3)c3ccccc3n2)cc1	89.1% (inactive)
COc1ccccc1OCC(=O)N1CCCCCC1	89.8% (inactive)
NC(=O)c1cccc(-n2ccc3cc(NC(=O)Nc4cc(C(F)(F)F)cc(C(F)(F)F)c4)ccc32)n1	32.4% (inactive)
COc1cc2nc(-c3ccc(C(F)(F)F)cc3)cc(OCCCN3CCCCC3)c2cc1OC	43.2% (inactive)
COc1ccc2c(Nc3ccc(NS(C)(=O)=O)cc3)c3ccccc3nc2c1	6.89% (active)
C=CCn1c(SCC(=O)Nc2ccc(C(=O)/C=C/c3cc(OC)c(OC)c(OC)c3)cc2)nnc1-c1cc(-c2ccc(S(C)(=O)=O)cc2)nc2ccccc12	88.8% (inactive)
CN(C)c1ccc(-c2c(C#N)c(N)n3nc(N)c(C#N)c3c2C#N)cc1	76.6% (inactive)
CCCCCN1C=C/C(=C\C(=O)N(C)c2cccc3ccccc23)c2ccccc21	94.4% (inactive)
CCCCCOc1ccc(/C=N/Nc2cc(C)nc3ccc(Br)cc23)cc1	27.3% (inactive)
COc1cccc(C(Cc2ccccc2)Nc2ccccc2)c1OC (stereo unspecified)	83.2% (inactive)
Cc1ccc(Nc2cc(=S)nc(N)[nH]2)cc1C	90.7% (inactive)
O=S(=O)(O)c1cc(O)c2c(N=Nc3ccc(Nc4ccccc4)c4c(S(=O)(=O)O)cccc34)cc(S(=O)(=O)O)cc2c1	95% (inactive)
COc1cc2c(cc1[N+](=O)[O-])-c1ccc([N+](=O)[O-])cc1/C2=N\O	73.2% (inactive)
CS(=O)(=O)OCCN(CCOS(C)(=O)=O)c1ccc(/C=N/Nc2ccc([N+](=O)[O-])cc2[N+](=O)[O-])cc1	67.3% (inactive)
COc1cc2c(cc1[N+](=O)[O-])-c1ccc([N+](=O)[O-])cc1/C2=N/NC(N)=S	58% (inactive)
CN(C)C(C(N)=O)c1ccc(Cl)cc1 (stereo unspecified)	95.1% (inactive)
CC(C)(C)OC(=O)N1CCN(c2ccc(N)cc2)C(=O)C1	109% (inactive)

Structure (SMILES)	growth
CC(=O)OCC(=O)C1(O)C(C)CC2C3C=C(C)C4=Cc5c(cnn5-c5ccccc5)CC4(C)C3C(O)CC21C (stereo unspecified)	9.92% (active)
Cc1ccc(C2C3CC4CCCCC4N3[C@@]3(C(=O)Nc4cc(Cl)ccc43)C2C(=O)c2nc3ccccc3[nH]2)cc1 (stereo partly specified)	25.3% (inactive)
COc1ccc(-n2cc(-c3cc(OC)c(OC)c(OC)c3)n(C(C)=O)c2=O)cc1	94% (inactive)
C=C(C)[C@@H]1CC[C@]2(C(=O)N3CCN(C)CC3)CC[C@]3(C)[C@H](CC[C@@H]4[C@@]5(C)CCC(=O)C(C)(C)[C@@H]5CC[C@]43C)[C@@H]12	54.7% (inactive)
NC(=S)N/N=C(/c1ccccc1)c1ccccc1N	67.3% (inactive)
COc1ccc(C(=O)c2cc(C)c(OC)c(C)c2)c(OC)c1N(C(=O)C(Cl)Cl)C(=O)C(Cl)Cl	18.1% (inactive)
c1ccc(-c2nn(-c3ccccc3)[n+](-c3ccccc3-c3ccccc3)n2)cc1	2.58% (active)
COc1ccc2c(c1)OC13Oc4cc(OC)ccc4C=C1CCCC3=C2	23.6% (inactive)
CC(O)(CO)c1ccccc1 (stereo unspecified)	91.7% (inactive)
O=C(Nc1nc(-c2ccccc2Cl)cs1)c1cc(-c2ccccc2)nc2ccc(Cl)cc12	73.2% (inactive)
COC(=O)N[C@H]1CCc2cc(OC)c(OC)c(OC)c2-c2ccc(SC)c(=O)cc21	22.4% (inactive)
CCCCCCN(C)Cc1ccc(OCCOc2ccc(CN(C)CCCCCC)cc2)cc1	23.9% (inactive)
CCOC(=O)N1CCc2c(sc3nc4nc[nH]n4c(=O)c23)C1	92.7% (inactive)
CCOC(=O)c1c(C)nc2c(c1N)C(=O)C(=O)N2Cc1ccc(C(F)(F)F)cc1	43.7% (inactive)
CC(=O)c1cccc(NS(=O)(=O)c2cccc(C(=O)Nc3ccc(Br)cc3)c2)c1	48.8% [25 µM] (inactive)
COc1ccccc1C(C[N+](=O)[O-])c1c(-c2ccccc2)[nH]c2cc(C)ccc12 (stereo unspecified)	69.5% (inactive)
CC(C)Cc1ccc(C(C)C(=O)NCc2c[nH]c3ccc(Cl)cc23)cc1 (stereo unspecified)	66.2% (inactive)
CCCC1C(C(=O)OCC)=C(N)Oc2cc(O)ccc21 (stereo unspecified)	77.5% (inactive)
Cc1ccc(C(=O)Nc2ccccc2C(=O)N/N=C(\c2ccccc2)c2ccccn2)cc1	33.1% (inactive)
